The results in this text go back to PubChem BioAssay (NCI).

About 83,000 compounds went through this panel and 20% of them were active in at least one assay; those are over-represented in the sample as a whole.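 48-hour exposure, single concentration, 96-well plates; percent growth endpoint where 0 means no net growth. Active: below 10.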 Unmarked numbers belong to inactive results. Calls of active or inactive are those of the source.

What all share (test): NCI-60 one-dose screen, 48 h (100 = growth as untreated, 0 = no growth, -100 = all killed)
In experiment [1] the test system is HCT-15 colon. The note with it: 10 µM unless noted.
Experiment [2] concerns HT29 colon. The note with it: 10 µM unless noted.
Experiment [3] relates to SNB-75 CNS. Particulars: 10 µM unless noted.
The subject of experiment [4] is SNB-19 CNS. The note with it: 10 µM unless noted.
Experiment [5] has as its system U251 CNS. The note with it: 10 µM unless noted.
Experiment [6] concerns PC-3 prostate. Particulars: 10 µM unless noted.
The test system of experiment [7] is SK-MEL-5 melanoma. Particulars: 10 µM unless noted.
The subject of experiment [8] is UACC-62 melanoma. The note with it: 10 µM unless noted.
Experiment [9] has as its system LOX IMVI melanoma. Particulars: 10 µM.
For experiment [10], the system named is SK-MEL-28 melanoma. Particulars: 10 µM unless noted.
Experiment [11] concerns SK-MEL-2 melanoma. Particulars: 10 µM unless noted.
The subject of experiment [12] is EKVX NSCLC. The note with it: 10 µM unless noted.
Experiment [13] relates to SN12C renal. The note with it: 10 µM unless noted.
Experiment [14] relates to UO-31 renal. Particulars: 10 µM unless noted.
The test system of experiment [15] is TK-10 renal. The note with it: 10 µM unless noted.
Experiment [16] has as its system ACHN renal. Particulars: 10 µM unless noted.
Experiment [17] has as its system CAKI-1 renal. Particulars: 10 µM unless noted.
The test system of experiment [18] is A498 renal. Particulars: 10 µM unless noted.
Experiment [19] concerns CCRF-CEM leukemia. The note with it: 10 µM unless noted.
The subject of experiment [20] is MOLT-4 leukemia. The note with it: 10 µM unless noted.

With `CC(=O)OCC1OC(OC2C(COC(C)=O)OC(n3cc(COc4ccc5ccc(=O)oc5c4)nn3)C(OC(C)=O)C2OC(C)=O)C(OC(C)=O)C(OC(C)=O)C1OC(C)=O` (stereo not given), the growth in experiment [1] is 102%; in experiment [2], 114%; in experiment [3], 69.2%; in experiment [4], 100%; in experiment [5], 106%; in experiment [6] it was 98.8%. For the same compound, the growth in experiment [7] was 99.2%; in [8], 94.2%; in experiment [9], 104%; in experiment [10], 109%; in experiment [11] it was 113%; in [12], 107%. Moreover, the growth is 98.3% in experiment [13]; 74.7% in [14]; 108% in [15]; 102% in [16]; 88.1% in experiment [17]; 116% in experiment [18]. The growth in experiment [19] is 100%; in [20], 97%.
For `COC(OC)C1=C(C)OC(N)=C(C#N)C12C(=O)Nc1ccccc12` (stereo not given), the growth in experiment [1] was 94.6%; in experiment [2], 102%; in experiment [3], 103%; in experiment [4] it was 97%; in experiment [5], 99.4%; in experiment [6] it was 92.8%. For the same compound, the growth in experiment [7] is 92.4%; in [8] it was 81.1%; in [9], 28.4%; in [10], 85%; in experiment [11], 96.2%; in experiment [12] it was 99.7%. Further, the growth was 93.3% in experiment [13]; 70.3% in [14]; 161% in [15]; 84.9% in experiment [16]; 108% in experiment [17]; 125% in experiment [18]. Besides, the growth in experiment [19] was 54.6%; in [20], 95.9%.
`Cc1occc1C(=O)NN1C(=O)/C(=C/C=C/c2ccc([N+](=O)[O-])o2)SC1=S`: the growth is -75.5% (active) in [1]; -57.2% (active) in experiment [2]; -13.4% (active) in [3]; 12.6% in experiment [4]; -92.7% (active) in [5]; 0.198% (active) in experiment [6]. Moreover, the growth was -96.7% (active) in experiment [7]; -91.9% (active) in experiment [8]; -95.9% (active) in experiment [9]; -73.2% (active) in [10]; -71.8% (active) in experiment [11]; -52.1% (active) in experiment [12]. Also, the growth in experiment [13] is -88.1% (active); in experiment [14], -96.3% (active); in experiment [15], -49.7% (active); in experiment [16], -100% (active); in experiment [17], -59.7% (active); in experiment [18], 95.3%. Further, the growth in [19] was 0.965% (active); in experiment [20], 5.26% (active).
Consider `COc1c(F)ccc(C(=O)Nc2ccc3nc(NC(=O)C4CCCN(S(=O)(=O)C5CC5)C4)sc3c2)c1F` (stereo not given), for which the growth in experiment [1] was 34%; in [2], 44.1%; in [3] it was 56.3%; in experiment [4], 63.5%; in experiment [5] it was 47.6%; in experiment [6], 39.1%. Moreover, the growth was -43.8% (active) in [7]; 44.7% in experiment [8]; 24.5% in experiment [9]; 56.2% in experiment [10]; 54.9% in experiment [11]; 31.5% in [12]. Further, the growth in [13] was 65%; in experiment [14], 43.1%; in experiment [15], 74.5%; in experiment [16] it was 47%; in experiment [17], 46.6%; in [18], 76%. Further, the growth in experiment [19] was 18%; in experiment [20], 3.08% (active).
Regarding `Nc1nnc(-c2c[nH]c3ccc(Br)cc23)c(-c2c[nH]c3ncc(Br)cc23)n1`, the growth in experiment [1] is 26.9%; in experiment [2], 43.6%; in experiment [3], 50.2%; in experiment [4] it was 47%; in [5], 41.8%; in [6] it was 29.1%. For the same compound, the growth is 44.2% in [7]; 25.3% in experiment [8]; 31.8% in experiment [9]; 37.5% in experiment [10]; -33.2% (active) in experiment [11]; 46.6% in [12]. The growth in experiment [13] was 46.5%; in experiment [14], 42.1%; in experiment [15] it was 33.1%; in experiment [16], 29.6%; in [17] it was 21%; in [18] it was 17.6%. Further, the growth is 13.4% in [19] and 2.51% (active) in [20].
As for `COc1ccc(C(=O)/C=C/c2ccc(OC)c(OCc3ccccc3)c2)cc1OC`, the growth in experiment [1] was 1.81% (active); in [2], 5.47% (active); in experiment [3] it was 39.7%; in experiment [4] it was 17.3%; in [5], 7.69% (active); in [6], 25.1%. Moreover, the growth was 31.9% in experiment [7]; 14.8% in [8]; -26% (active) in experiment [9]; 39.8% in [10]; 55.8% in [11]; 25.2% in experiment [12]. Further, the growth is 7.92% (active) in experiment [13]; 19.3% in experiment [14]; 20.5% in experiment [15]; 21.8% in experiment [16]; 39.4% in experiment [17]; 108% in experiment [18]. The figures for the growth in experiment [19] and in experiment [20] were 12.9% and 8.07% (active), respectively.
Turning to `Cc1ccc(/C=C/c2n(Cc3ccc4ccccc4c3)c3ccccc3[n+]2Cc2ccc3ccccc3c2)cc1`, the growth in experiment [1] is -86.2% (active); in experiment [2], -50.4% (active); in [3] it was -88.3% (active); in experiment [4], -58.5% (active); in experiment [5], -42.1% (active); in experiment [6], -88.3% (active). Besides, the growth in experiment [7] is -100% (active); in experiment [8], -63.6% (active); in experiment [9], -87.9% (active); in [10], -92.3% (active); in experiment [11] it was -97.7% (active); in experiment [12], -95.7% (active). Also, the growth in experiment [13] is -56.1% (active); in experiment [14], -96% (active); in [15], -80% (active); in experiment [16] it was -96.1% (active); in experiment [17], -94.6% (active); in experiment [18], -82.5% (active). The growth in [19] was -66.1% (active); in experiment [20], -25.9% (active).
